The assay concerns CSK. The following applies: concentration: 1 μM, replicates: in singlicate; n = 1.
In the case of `Cc1ccc(C)c(NC(=O)NC2CCN(c3ccnc(Nc4ccc(F)cc4)n3)C2)c1` (stereo not drawn) [GSK1379720], the “%Inh” value came out at 0%. Take `Cl.Cl.NCC(NC(=O)c1cc(-c2ccccc2)c(-c2ccnc3[nH]ccc23)s1)c1ccccc1` (stereo not drawn) [GSK1321561]: the “%Inh” value was 0%. In the case of `CN(C)Cc1ccc(-c2ccc3c(Nc4ccc(Oc5ccccn5)cc4)ccnc3c2)o1` [GW567148], the “%Inh” value was 82%. For the molecule `COc1cccc(C(=O)Nc2cccc(Oc3ccc4nc(NC(=O)C5CC5)cn4n3)c2)c1`, the “%Inh” value was found to be 17%. Take `CNC(=O)c1ccccc1Nc1nc(Nc2ccc(N3CCOCC3)cc2)ncc1Cl.Cl` [GSK1576028]: the “%Inh” value was 85%.

As for `C[C@@H]1CC[C@@H](C(=O)Nc2ccccc2)CN1c1cc(-c2ccc3c(N)n[nH]c3c2)nc(N)n1` [GSK2286062], the “%Inh” value stood at 0%. Regarding `Cn1cc(-c2ccc3c(c2)CCN3C(=O)Cc2cccc(Cl)c2)c2c(N)ncnc21` [GSK2606590], the “%Inh” value came out at 6%. Consider `FC(F)(F)c1ccc(/C=C/c2cncnc2Nc2ccc3[nH]c(Cc4ccccc4)nc3c2)cc1` [GW709199], for which the “%Inh” value was found to be 0%. On to `COc1cccc(NC(=O)NC2CCN(c3ccnc(Nc4cc(OC)c(OC)c(OC)c4)n3)C2)c1` (stereo not drawn) [GSK1379763], for which the “%Inh” value stood at 15%. For the molecule `Fc1ccc(-c2ncn(C3CCNCC3)c2-c2ccnc(Oc3ccc(-c4ccccc4)cc3)n2)cc1` [SB-245391], the “%Inh” value is on record as 14%. The result for `Oc1cc(Nc2ccnc3cc(I)ccc23)ccc1F` [GW552771] reads 0%; that for `COC(=O)Nc1nc2ccc(Oc3ccc(NC(=O)Nc4cc(C(F)(F)F)ccc4F)cc3)cc2n1C.Cl` [GW692089], 0%.

(Values after publication PMC5540273 (PLoS ONE, 2017).)
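Also: KINOMEscan kinase panel screen.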
